Screens: PubChem BioAssay, several laboratories
Only some compounds are listed: those with a hit (about 27% of all), similar ones and a draw of the others.
Cav3 T inh: human Cav3.2 channel inhibition, primary screen; O95180; B-score at 10 µM; Cav3.2-expressing cells, Fluo-4 calcium fluorescence FDSS; active compounds read low; hit rate 4% among 100,000;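 active = single-dose well whose peak fluorescence ratio is a statistical outlier from its plate by either plate-standardised score or position-corrected B-score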
CYP2C19 inh: blocks human cytochrome P450 2C19. P33261. CYP2C19 Supersomes, luciferin-H EGE luminescence, 30 min. inhibition, % at 5 µM. hit rate 21% among 96,000;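 active = CYP2C19 inhibition above a set limit at 5 µM in the primary screen, cut at about 50% in these data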;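 also: plate controls were negative control wells for no effect and 2.5 mM tranylcypromine positive control for full effect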
CYP2C9 inhib: blocks human cytochrome P450 2C9. P11712. CYP2C9 Supersomes, luciferin-H conversion, luminescence. inhibition, % at 5 µM. hit rate 20% among 96,000;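 active = blocking of liver enzyme CYP2C9 beyond about 50% at 5 µM, limit read from the data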
Target sequence (P11712 whole entry, looked up): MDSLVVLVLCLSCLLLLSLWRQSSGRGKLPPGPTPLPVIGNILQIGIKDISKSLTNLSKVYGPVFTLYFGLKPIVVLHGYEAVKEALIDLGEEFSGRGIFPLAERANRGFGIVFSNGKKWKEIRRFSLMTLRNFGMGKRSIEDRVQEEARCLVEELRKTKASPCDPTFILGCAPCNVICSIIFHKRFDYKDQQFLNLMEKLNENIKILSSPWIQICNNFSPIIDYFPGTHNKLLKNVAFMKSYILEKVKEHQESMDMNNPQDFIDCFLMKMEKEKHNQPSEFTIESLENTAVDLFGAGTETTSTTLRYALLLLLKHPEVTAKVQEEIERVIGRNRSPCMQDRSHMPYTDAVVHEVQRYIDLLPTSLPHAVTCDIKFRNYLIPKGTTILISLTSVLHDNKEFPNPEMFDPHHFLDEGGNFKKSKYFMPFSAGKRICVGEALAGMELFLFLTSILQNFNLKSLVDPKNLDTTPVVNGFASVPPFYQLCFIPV
CYP2C19 activ: increases human CYP2C19 enzyme activity; recombinant CYP2C19, luciferin-H EGE luminescence; active compounds read high; 0 = fully inhibited enzyme, 1 = untreated enzyme; activation factor at 5 µM; 96,000 tested, under 10 active;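 active = activation factor of at least 2 at 5 µM in the primary screen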;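 also: 0 = wells with 2.5 mM tranylcypromine and 1 = vehicle-only wells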
CYP2C9 activ: increases human cytochrome P450 2C9 activity. P11712. recombinant CYP2C9, luciferin-H conversion, luminescence; active compounds read high; factor 1 = untreated enzyme, 0 = blocked. activation factor at 5 µM. hit rate 1.4% among 96,000;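 active = activation factor of 2 or more for CYP2C9 at a 5 µM dose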;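 also: 0 = sulfaphenazole-blocked wells and 1 = vehicle-only wells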
* marks the source's active call; other numbers are inactive results; · = no result given.

SMILES | Cav3 T inh | CYP2C19 inh | CYP2C9 inhib | CYP2C19 activ | CYP2C9 activ
CC(=O)CSc1nnc(-c2ccncc2)n1C | 0.22 | 42 | 8 | 0.6 | 0.9
Cc1ccc(-c2ccc(=O)n(CC(=O)N3CCN(c4cccc(C)c4)C(C)C3)n2)cc1 (stereo not given) | -2.8 | 27 | 19 | 0.7 | 0.8
COc1ccc(C2NC(=O)NC(C)=C2C(C)=O)cc1 (stereo not given) | 0.09 | · | · | · | ·
CC(C)CC(c1nnnn1C(C)C)N1CCN(c2ccccc2)CC1 (stereo not given) | -0.085 | 22 | 68* | 0.8 | 0.3
O=C(Nc1ccc(Cl)cc1)N1CCSCC1 | · | 60* | 13 | 0.4 | 0.9
CC(C)Nc1nnc(SCC(=O)Nc2ccc(F)cc2)s1 | -0.23 | 91* | 70* | 0.1 | 0.3
CCCn1c(NC(=O)C2COc3ccccc3O2)nc2ccccc21 (stereo not given) | 0.25 | 7 | -5 | 0.9 | 1
CCCCNS(=O)(=O)c1ccc2nc(SCC(=O)c3ccccc3OC)[nH]c2c1 | -4 | 94* | 94* | 0.1 | 0.1
O=C(COC(=O)CCS(=O)(=O)c1ccc(Cl)cc1)NC1CCCCC1 | 1.2 | 8 | -4 | 0.9 | 1
CC(C)NC(=O)Cn1c(SCC(=O)N2CCc3ccccc3C2)nc2ccccc21 | 1.5 | 30 | 40 | 0.7 | 0.6
CCCc1cc(=O)[nH]c(SCc2cc(Cl)ccc2OC(F)F)n1 | -2.5 | 28 | 60* | 0.7 | 0.4
CCOC(=O)N1CCN(/C=C(\C#N)c2nc3ccccc3s2)CC1 | -1 | 80* | 71* | 0.2 | 0.3
N#CC1=C2SCN(c3ccccc3)CN2C(=O)CC1c1ccccc1Cl (stereo not given) | -1.3 | 27 | 61* | 0.7 | 0.4
O=C(CCC(=O)N(c1ccccc1)C(C(=O)NC1CCCC1)c1ccncc1)Nc1cccnc1 (stereo not given) | -0.46 | 70* | 46 | 0.3 | 0.5
COc1ccc(C(=O)N2CCCCC2)cc1S(=O)(=O)Nc1ccccc1 | 0.96 | 19 | 33 | 0.8 | 0.7
CCOc1ccc(C(=O)NC2CCN(C(=O)NCc3ccccc3)CC2)cc1 | 1.8 | 7 | 15 | 0.9 | 0.9
CCOc1cccc2sc(NC(=O)c3ccc(Br)s3)nc12 | · | -7 | 24 | 1.1 | 0.8
COC(=O)CCC(=O)Nc1nc(-c2ccccc2)cs1 | -0.34 | · | · | · | ·
O=C(COC(=O)c1cc(=O)[nH]c2ccccc12)NC(=O)NC1CCCCC1 | 0.73 | 9 | 53* | 0.9 | 0.5
CCOC(OCC)P(=O)(C(C)C)C(C)C | -0.23 | -10 | -18 | 1.1 | 1.2
NC(=O)C1(N2CCCCC2)CCN(Cc2nc3ccccc3c(=O)[nH]2)CC1 | 0.98 | 15 | 4 | 0.9 | 1
Cc1[nH]c2ccccc2c1C(=O)CN1CCSCC1 | 0.5 | 77* | 35 | 0.2 | 0.6
COc1ccc(CNC(=O)c2c(N)n(CCCN3CCOCC3)c3nc4ccccc4nc23)cc1 | -2.1 | 75* | 13 | 0.3 | 0.9
CCN(CC)C(=O)CSCC(=O)Nc1ccccc1 | -0.016 | 57* | -3 | 0.4 | 1
COc1cccc2c1C(=O)c1c(O)c3c(c(O)c1C2=O)C[C@@](O)(C(=O)CO)C[C@@H]3O[C@H]1C[C@H](N)[C@H](O)[C@H](C)O1 | -5.7* | · | · | · | ·
SMILES | Cav3 T inh | CYP2C19 inh | CYP2C9 inhib | CYP2C19 activ | CYP2C9 activ
COc1ccc(OC)c(C2C(C(=O)Nc3ccc(F)cc3)=C(C)Nc3nc(CCCO)nn32)c1 (stereo not given) | 0.33 | 7 | 1 | 0.9 | 1
COc1ccc(-n2c(CNC(=O)c3cc(OC)c(OC)c(OC)c3)n[nH]c2=S)cc1 | -0.9 | 4 | -1 | 1 | 1
N#CCSc1nnc(COc2cccc3ccccc23)n1-c1cccc(Cl)c1 | 0.77 | -5 | -14 | 1.1 | 1.1
CC1=C(OC(=O)c2ccccc2)C(C)(C)C(c2ccc(Br)cc2)OC1=O (stereo not given) | -7.1* | 19 | 61* | 0.8 | 0.4
COc1ccc2sc(C)nc2c1NC(C)=O | -0.33 | 18 | 84* | 0.8 | 0.2
COC(=O)c1ccc2c(=O)n(Cc3ccco3)c(SCC(=O)Nc3ccc(C)c(Cl)c3)nc2c1 | -0.11 | 12 | 77* | 0.9 | 0.2
Cc1ccc(-c2nc(CS(=O)CC(=O)NCCC(C)C)c(C)o2)cc1 (stereo not given) | -1.3 | 49 | 68* | 0.5 | 0.3
Cc1cc(Cl)ccc1NC(=S)NCc1cccs1 | -0.72 | 97* | 63* | 0 | 0.4
COc1cc(CNCC(O)c2ccccc2)ccc1OCc1ccc(Cl)nc1 (stereo not given) | -0.63 | 42 | 39 | 0.6 | 0.6
